Unmarked numbers belong to inactive results.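 How the source made its calls: active = AUC reduced over 20% with Padj below 0.05 in at least 2 of 3 replicates; inactive = otherwise.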
Experiments:
Assay in all cases: growth AUC relative to DMSO control (median of replicates) (fraction); higher = more growth (less inhibition), active = hit call of the paper
Conditions in all cases: 20 µM; 24 h
Coprococcus comes = tested on: Coprococcus comes
Method in brief: (§1)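 In round-bottom 96-well plates sealed with pierced gas-permeable seals, gut bacterial monocultures in mGAM were grown anaerobically at 37 °C from OD600 0.05 with 20 µM compound (1% DMSO). OD600 readings were taken hourly for 24 h, and the minimum OD was set to 0. Area under the growth curve was then normalised to the plate median of solvent-only wells, or to row and column medians on the industrial chemical plate. The value given is the median of three biological replicates grown on separate days.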

Escherichia coli ED1a = tested on: Escherichia coli ED1a
Method in brief: as §1

Escherichia coli IAI1 = tested on: Escherichia coli IAI1
Method in brief: as §1

Eubacterium rectale = tested on: Eubacterium rectale
Method in brief: as §1

[1] = tested on: Fusobacterium nucleatum subsp. animalis
Method in brief: as §1

Lactobacillus gasseri = tested on: Lactobacillus gasseri
Method in brief: as §1

Lactobacillus paracasei = tested on: Lactobacillus paracasei
Method in brief: as §1

Odoribacter splanchnicus = tested on: Odoribacter splanchnicus
Method in brief: as §1

[2] = tested on: Parabacteroides distasonis
Method in brief: as §1

Parabacteroides merdae = tested on: Parabacteroides merdae
Method in brief: as §1

Roseburia intestinalis = tested on: Roseburia intestinalis
Method in brief: as §1

Streptococcus salivarius = tested on: Streptococcus salivarius
Method in brief: as §1

Compound | growth AUC (Coprococcus comes) | growth AUC (Escherichia coli ED1a) | growth AUC (Escherichia coli IAI1) | growth AUC (Eubacterium rectale) | growth AUC [1] | growth AUC (Lactobacillus gasseri) | growth AUC (Lactobacillus paracasei) | growth AUC (Odoribacter splanchnicus) | growth AUC [2] | growth AUC (Parabacteroides merdae) | growth AUC (Roseburia intestinalis) | growth AUC (Streptococcus salivarius)
Oc1ccc(Cl)cc1 | 0.989 | 0.967 | 0.951 | 0.921 | 0.941 | 0.968 | 1 | 1.01 | 1.05 | 0.988 | 0.972 | 0.984
O=S(=O)(c1ccccc1)c1ccccc1 | 0.977 | 0.988 | 0.97 | 1.03 | 1 | 0.914 | 1.03 | 0.999 | 1.02 | 0.929 | 0.956 | 0.943
Clc1ccc(C(c2ccc(Cl)cc2)C(Cl)Cl)cc1 | 1.01 | 1.02 | 0.984 | 1.01 | 1.07 | 0.956 | 0.994 | 0.951 | 1.02 | 0.918 | 0.923 | 0.99
N#Cc1nn(-c2c(Cl)cc(C(F)(F)F)cc2Cl)c(N)c1C(F)(F)F | 0.885 | 0.986 | 0.978 | 1.01 | 0.842 | 0.801 | 0.927 | 0.696 | 0.791 (active) | 0.834 | 0.698 (active) | 0.539 (active)
CS(=O)(=O)c1cc(C(F)(F)F)ccc1C(=O)c1cnoc1C1CC1 | 1.02 | 1.01 | 1.01 | 1.04 | 0.93 | 1.04 | 0.826 | 1.1 | 1.05 | 1.02 | 1.03 | 1.01
CSc1nnc(C(C)(C)C)c(=O)n1N | 1.07 | 1.04 | 1.01 | 0.997 | 1.03 | 1.06 | 1.03 | 1.05 | 1.02 | 1.01 | 1.06 | 1.01
CC1(C)CC/C(=C\c2ccc(Cl)cc2)C1(O)Cn1cncn1 (centres undefined) | 0.974 | 0.999 | 0.98 | 0.986 | 0.97 | 0.935 | 0.955 | 1.04 | 0.964 | 0.967 | 1.02 | 0.993
C=CCOC(=O)C(C)(C)OC(=O)c1cc(-n2c(=O)cc(C(F)(F)F)n(C)c2=O)ccc1Cl | 1 | 0.998 | 1.02 | 1.05 | 1.09 | 0.871 | 1.01 | 0.913 | 0.811 | 0.962 | 0.994 | 0.98
CCC(=O)Nc1ccc(Cl)c(Cl)c1 | 1 | 0.943 | 0.99 | 0.992 | 0.87 | 0.979 | 0.922 | 0.943 | 0.994 | 0.995 | 0.917 | 0.973
CCc1cccc(C)c1N(C(=O)CCl)[C@@H](C)COC | 0.976 | 0.981 | 1.01 | 1.06 | 1.15 | 0.944 | 1.01 | 1.02 | 1.01 | 0.938 | 1.03 | 1.02
NC(=S)c1c(Cl)cccc1Cl | 1.01 | 0.994 | 0.979 | 1.22 | 0.822 | 0.884 | 0.953 | 0.985 | 0.965 | 0.887 | 1 | 0.943
CC(C)N(C(=O)COc1nnc(C(F)(F)F)s1)c1ccc(F)cc1 | 0.988 | 1.03 | 1.01 | 1.1 | 1.05 | 1.04 | 1.02 | 1 | 0.937 | 0.986 | 1.01 | 0.949

Source: the supplement of paper PMC12669032
